One molecule from PubChem BioAssay AID2284099 (EPA ToxCast) can be followed below.

Structures are written as SMILES. Activity calls are given as the source filed them. The calls were made as follows: active = hit-call score of the fitted dose curve at least 0.9, where 1 is the maximum; inactive = score below 0.9.

human JAK2 Tyrosine Kinase, JAK2 (gene 3717), sequence (O60674 whole entry, looked up): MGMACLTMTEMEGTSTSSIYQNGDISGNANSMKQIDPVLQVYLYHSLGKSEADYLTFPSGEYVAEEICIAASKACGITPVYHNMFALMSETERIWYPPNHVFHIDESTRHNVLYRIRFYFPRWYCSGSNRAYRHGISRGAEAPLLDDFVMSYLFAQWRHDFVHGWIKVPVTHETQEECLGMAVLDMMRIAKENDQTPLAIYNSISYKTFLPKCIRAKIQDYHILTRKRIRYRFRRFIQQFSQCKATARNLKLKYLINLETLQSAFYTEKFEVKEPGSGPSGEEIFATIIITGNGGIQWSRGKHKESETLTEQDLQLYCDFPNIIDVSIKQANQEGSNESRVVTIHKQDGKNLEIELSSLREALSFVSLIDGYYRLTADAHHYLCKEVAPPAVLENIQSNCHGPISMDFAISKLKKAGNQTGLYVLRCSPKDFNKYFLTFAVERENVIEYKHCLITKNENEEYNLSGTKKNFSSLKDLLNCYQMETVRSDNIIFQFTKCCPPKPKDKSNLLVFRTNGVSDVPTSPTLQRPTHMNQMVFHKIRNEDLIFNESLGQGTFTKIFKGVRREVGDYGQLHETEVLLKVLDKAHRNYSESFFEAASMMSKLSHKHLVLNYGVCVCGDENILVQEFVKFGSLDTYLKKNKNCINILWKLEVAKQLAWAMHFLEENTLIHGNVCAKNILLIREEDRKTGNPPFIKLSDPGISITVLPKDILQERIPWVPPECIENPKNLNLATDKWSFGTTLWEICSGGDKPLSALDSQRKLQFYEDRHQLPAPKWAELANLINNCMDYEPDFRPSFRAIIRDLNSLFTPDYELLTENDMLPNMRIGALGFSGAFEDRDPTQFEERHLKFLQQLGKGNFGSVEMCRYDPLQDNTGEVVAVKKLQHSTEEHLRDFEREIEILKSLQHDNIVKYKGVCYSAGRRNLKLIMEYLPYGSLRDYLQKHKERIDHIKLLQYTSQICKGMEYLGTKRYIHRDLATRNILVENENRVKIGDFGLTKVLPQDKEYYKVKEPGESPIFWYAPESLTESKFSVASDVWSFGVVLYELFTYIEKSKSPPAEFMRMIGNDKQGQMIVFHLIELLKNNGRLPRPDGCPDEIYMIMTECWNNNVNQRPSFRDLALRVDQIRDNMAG

The assay deals with human JAK2 Tyrosine Kinase, JAK2 (gene 3717) (UniProt O60674). The experiment in a line: ERF_FR_ENZ_hJAK2: Eurofins (ERF) Enzymatic Radiometric [Km ATP] KinaseProfiler LeadHunter Assay for human JAK2 Tyrosine Kinase. As for the experimental part:
ERF_FR_ENZ_hJAK2 is a biochemical, single-readout assay that uses extracted gene-proteins in a cell-free assay. Measurements were taken 1 hour after chemical dosing in a 96-well plate. See JAK2 Human TK Kinase Enzymatic LANCE Assay [Km ATP], Cerep.ERF_FR_ENZ_hJAK2 is an assay component calculated from the ERF_FR_ENZ_hJAK2 assay. It is designed to measure enzyme activity using a type of enzyme reporter as detected by fluorescence intensity with LANCE technology.Data from the assay component ERF_FR_ENZ_hJAK2 was analyzed at the assay endpoint, ERF_FR_ENZ_hJAK2, in the positive analysis fitting direction relative to DMSO as the negative control and baseline of activity. Using a type of enzyme reporter, loss-of-signal activity can be used to understand changes in enzymatic activity as they relate to gene JAK2. To generalize the intended target to other relatable targets, this assay endpoint is annotated to the kinase intended target family, where the subfamily is non-receptor tyrosine kinase.
JAK2 (h) is incubated with 8 mM MOPS pH 7.0, 0.2 mM EDTA, 100 uM […], 10 mM MgAcetate and [gamma-33P]-ATP (specific activity and concentration as required). The reaction is initiated by the addition of the Mg/ATP mix. After incubation for 40 minutes at room temperature, the reaction is stopped by the addition of phosphoric acid to a concentration of 0.5%. […]
Take `O=C(/C=C/c1ccc(O)cc1)CC(=O)/C=C/c1ccc(O)cc1`: the AC50 is 2510 nM (active).

By AC50 is commonly meant the midpoint of the concentration-response curve, whichever way the signal moves.
